Screening results as filed in PubChem BioAssay.
M1 PAM parental: nonselective calcium activators in parental CHO-K1 cells, primary screen, counter-screen for M1 PAM project, cell-based, Fluo-8 calcium fluorescence, full deck, 1536-well; ATP EC20; 0% at ATP EC20, 100% at ATP max; activation, % at 3 µM; actives 0.02% (n = 360,000); AID 602247, 2012;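 active means activation above the run cutoff, the mean activation of all test compounds plus 3 SD, cut at about 40% in these data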;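 further: peak over basal fluorescence ratio in a 140 s read after ATP addition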
M1 PAM: human M1 muscarinic receptor positive allosteric modulators, primary screen, CHO-K1 cells, Fluo-8 calcium fluorescence, 1536-well. Muscarinic acetylcholine receptor M1 (Homo sapiens), P11229. CHO-K1 hM1, ACh EC20; 0% = ACh EC20, 100% = maximal ACh. activation, % at 3 µM. actives 0.088% (n = 360,000). AID 588819, 2011; in the data active means activation above about 19%, passing the limit was not always enough
Target sequence (P11229 whole entry, looked up): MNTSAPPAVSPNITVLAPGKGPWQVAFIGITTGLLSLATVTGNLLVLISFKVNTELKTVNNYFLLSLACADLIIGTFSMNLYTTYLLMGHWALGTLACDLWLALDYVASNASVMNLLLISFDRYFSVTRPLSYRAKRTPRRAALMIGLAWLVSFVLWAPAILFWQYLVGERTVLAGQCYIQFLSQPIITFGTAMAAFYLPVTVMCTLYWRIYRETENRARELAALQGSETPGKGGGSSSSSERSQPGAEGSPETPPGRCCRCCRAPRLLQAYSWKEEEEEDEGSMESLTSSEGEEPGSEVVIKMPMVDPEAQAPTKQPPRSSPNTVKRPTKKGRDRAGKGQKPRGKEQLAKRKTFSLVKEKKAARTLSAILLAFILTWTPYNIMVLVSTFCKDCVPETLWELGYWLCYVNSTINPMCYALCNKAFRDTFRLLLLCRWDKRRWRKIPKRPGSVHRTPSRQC
CHRM1 antagonist: human M1 muscarinic receptor antagonists, primary screen, CHO-K1 cells, Fluo-8 calcium fluorescence, 1536-well | AID 588852, 2011 | actives 1.3% (n = 360,000) | CHO-K1 hM1, ACh EC80 antagonist | Muscarinic acetylcholine receptor M1 (Homo sapiens), P11229 | inhibition, % at 3 µM;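 active means percent inhibition above its own plate's cutoff, namely the mean of that plate's compound wells plus 3 SD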;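 further: peak over basal fluorescence ratio during 140 s after agonist addition; 0% = ACh EC80 plus DMSO and 100% = DMSO alone without agonist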
M1 ag parental: counter-screen for M1 agonists: effect in parental CHO-K1 cells. AID 602248, 2012. actives 0.48% (n = 360,000). activation, % at 3 µM. Fluo-8 calcium fluorescence; scaled to maximal ATP response, vehicle zero; in the data active means activation above about 15%;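 further: untransfected CHO-K1 host cells lacking M1 receptor as counterscreen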
CHO-K1 Ca antag: M1 antagonist counterscreen hit in parental CHO-K1 cells; actives 0.6% (n = 360,000); AID 602250; ATP-induced calcium, Fluo-8 fluorescence; inhibition, % at 3 µM;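 active means inhibition above a per-plate cutoff, the plate's mean sample inhibition plus 3 SD, cut at about 24% in these data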;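 further: 0% = DMSO plus EC80 ATP and 100% = DMSO alone without ATP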
CHRM1 agonist: human M1 muscarinic receptor agonists, primary screen, Fluo-8 calcium fluorescence, CHO-K1 cells, HTS; Muscarinic acetylcholine receptor M1 (Homo sapiens), P11229; CHO-K1 hM1, agonist mode; 0% DMSO, 100% acetylcholine EC100; activation, % at 3 µM; actives 0.33% (n = 360,000);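 active means activation above the run's mean compound activation plus 3 SD, cut at about 16% in these data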;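 further: peak over basal fluorescence ratio within a 140 s kinetic read after compound addition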
The depositor's hits bear a star; ! = not confirmed by another sample. Only some compounds are listed: those with a hit (about 2.3% of all), similar ones and a draw of the others.

SMILES	M1 PAM parental	M1 PAM	CHRM1 antagonist	M1 ag parental	CHO-K1 Ca antag	CHRM1 agonist
Cc1cc(OCC(=O)Nc2ccc(S(=O)(=O)N3CCN(C)CC3)cc2)ccc1Br	-2.2	-11.5	14.1	18.2*	5.4	0.9
CCOC(=O)c1sc(NC(=O)Cn2nnc3sc4c(c3c2=O)CCC(C(C)(C)C)C4)nc1C (centres undefined)	-12.3	3.5	-10.9	-0.7	26.4*	-2.9
CCN1CCN(Cc2ccc(NC(=O)c3ccc(C)c(NC(=O)c4c[nH]c5cc(C(F)(F)F)ccc5c4=O)c3)cc2C(F)(F)F)CC1	-15.8	4.0	-8.0	0.1	25.5*!	-1.2
CC(=O)C[C@@H](O)CC(=O)[C@@H]1OC(=O)CCCCCCCCc2ccccc21	8.9	5.3	-2.3	1.4	-26.9	-3.2
O=C(NCc1ccncc1)c1csc([C@@H]2C[C@H](O)[C@@H](CO)O2)n1	-11.0	-3.3	6.1	-0.2	7.4	-1.9
CC1(C)CC(=O)C2=C(C1)OC(N)=C(C#N)C2c1cc2c(cc1[N+](=O)[O-])OCO2 (centres undefined)	-10.7	-25.1	38.1*	2.9	15.4	-9.7
CCc1sc(C(=O)Nc2ncccc2O)cc1C	7.6	25.3*	-27.6	0.4	1.1	4.8
O=S(=O)(NC1=NCCCCC1)c1ccc(F)cc1	6.9	7.3	-0.9	0.6	-4.0	-3.1
COC(=O)c1ccc(CN2CCC(CO)(CCOc3ccccc3)CC2)cc1	7.4	-16.0	76.8*	2.7	-9.2	14.0
Cc1ccc(C(=O)Nc2ccc3c(c2)nc(CCNC(=O)c2ccco2)n3C)cc1	6.6	-4.4	1.2	1.5	-4.5	-7.1
COc1ccc(C2=NS(=O)(=O)N(C)C(C(=O)N3CCc4ccccc4C3)=C2)cc1OC	13.6	-18.7	25.3*	7.6	11.0	-0.6
COc1cccc(-c2ccc(NC(=O)C3CCCN(Cc4cnn(C)c4C)C3)cc2)c1 (centres undefined)	15.8	0.5	-15.2	1.9	-23.9	-13.7
CCN1C(Nc2ccccc2)=NC[C@@H]1CC(C)C	16.4	-4.5	8.8	1.2	-16.1	-10.8
O=C(COC(=O)c1ccc(F)c(S(=O)(=O)N2CCOCC2)c1)NCc1ccccc1	2.0	0.6	-3.8	9.0	2.1	-1.1
CC[N+]1(C)CCC(O)(/C=C/c2ccccc2)C(C(=O)/C=C/c2ccccc2)C1 (centres undefined)	16.6	-6.5	12.3	0.6	-5.1	-7.7
CC(=O)Nc1ccc(NC(=O)Cn2cnc3c(nnn3Cc3ccc(F)cc3)c2=O)cc1	15.2	1.0	-1.7	0.7	-3.5	16.4*
CC1CCN(CCCCOc2cccc(Br)c2)CC1	15.2	-26.6	83.5*	1.2	-7.4	-12.5
COc1cc(NS(=O)(=O)c2ccc(NC(=S)NC(=O)c3ccc(F)c(F)c3)cc2)nc(OC)n1	-19.5	3.8	-0.4	-0.3	-12.2	-3.5
O=c1oc(-c2ccc(Cl)c(Cl)c2)nn1-c1ccc(C(F)(F)F)cn1	10.8	1.4	3.0	0.7	1.3	-4.4
CC(=O)Nc1cccc(-c2nc3ccccc3s2)c1	3.1	-2.5	6.4	20.7*	14.1	-5.3
COc1cccc(CNc2nnnn2C)c1	-22.1	7.9	0.4	-0.6	10.9	-4.0
COc1ccccc1OCC(=O)Nc1cccc(-c2nnc(-c3ccco3)o2)c1	-11.2	-22.4	24.5*	5.3	0.3	-4.8
CN(C)CCCOC(=O)c1ccc(Cl)cc1Cl	8.3	8.1	-4.4	0.2	-5.8	-5.6
O=[N+]([O-])c1ccc(-n2nncc2-c2ccc(Cl)cc2)cc1	3.5	5.5	-1.2	0.1	-20.3	-7.4
COc1ccccc1OCC(=O)N/N=C1\CCCCc2ccccc21	2.2	6.4	-6.7	3.5	-9.9	-3.3
SMILES	M1 PAM parental	M1 PAM	CHRM1 antagonist	M1 ag parental	CHO-K1 Ca antag	CHRM1 agonist
CC[C@@H](C)[C@@H]1CN([C@@H](C)CN2CCC[C@H]2CN2C(N)=NC[C@H]2CC(C)C)C(=N)N1CCc1ccc(Cl)c(Cl)c1	10.6	-39.4	38.5*	-0.3	-3.5	-13.3
Cc1cccn2c(=O)c(/C=C(\C#N)C(=O)NCc3ccco3)c(N3CCCC(C)C3)nc12 (centres undefined)	-6.3	0.8	-5.5	0.6	1.4	-7.5
CN(C)/C=N/c1nc2nccc(-c3ccc(F)cc3)n2n1	12.2	4.7	2.7	-0.3	-11.1	-10.7
CCN1CCN(c2ccc(N3CCN(C(=O)c4ccc(Br)o4)CC3)nn2)CC1	-23.4	-18.3	34.9*	0.2	-6.5	-4.9
CC(C)(C)NC(=O)CSc1nc(Cc2ccccc2)nc2ccccc12	17.5	5.5	-8.7	0.5	-11.3	-3.4
O=C(CN1CCCCC1)N1N=C(c2cccs2)CC1c1cccs1 (centres undefined)	16.5	-26.0	96.8*	0.5	-2.0	-9.4
Cc1cc(N2CCCC2=O)cc(C)c1S(=O)(=O)NCCOc1ccc(C(C)(C)C)cc1	5.3	-16.6	38.7*	14.1	27.1*	5.5
CCN1CCN(c2ccc(NC(=O)c3cccc(OCc4ccccc4)c3)cc2)CC1	16.7	-21.1	81.1*	1.1	-0.9	-4.2
CC(Oc1cccc(Cl)c1)C(=O)Nc1ccc(S(=O)(=O)NC2=NCCCCC2)cc1 (centres undefined)	2.8	7.2	-8.2	11.6	-8.2	12.0
O=C(c1ccccc1)c1ccc(OCC(O)CNCc2ccc(Cl)cc2)cc1 (centres undefined)	8.3	1.6	1.8	18.1*	0.9	1.6
CC1(C)CC(=O)C2=C(C1)Nc1ccccc1[S@]2=O	-5.6	-1.7	3.3	2.3	-1.6	-0.6
COc1ccc(-c2cc3c(=O)n(CC(=O)Nc4cccc(Cl)c4)nc(C)n3n2)cc1	18.6	3.5	-6.3	0.7	-10.7	0.2
O=C(Nc1ccc2c(c1)OCCO2)C(c1ccnc2ccccc12)N1CCN(C/C=C/c2ccccc2)CC1 (centres undefined)	-4.8	-5.6	-19.1	0.0	-17.5	-3.6
CCOC(=O)C1(C)CCCN(C(=O)c2ccc3ccccc3c2)C1 (centres undefined)	3.6	5.6	-20.4	1.1	-8.6	-7.7
S=C(Nc1ccccc1)Nc1ccc(OCc2ccccc2)cc1	-7.6	3.5	-7.5	-0.3	26.2*	-4.0
O=C(c1cnc2ccc3ccccc3c2c1)c1cc(F)ccc1O	40.3*	3.1	0.0	3.5	-20.9	5.7
C[C@H]1c2cccc(O)c2C(O)=C2C(=O)[C@]3(O)C(O)=C(C(N)=O)C(=O)[C@@H](N(C)C)[C@@H]3[C@@H](O)[C@@H]21	-11.2	-12.2	-4.7	0.0	12.8	25.0*
CCN1C(=NCCN2CCOCC2)N[C@@H](c2ccccc2)C(C(=O)OC)=C1C	-21.3	-10.1	4.6	-0.6	26.0*	-9.7
